# Assay outcomes deposited in PubChem by National Center for Advancing Translational Sciences (NCATS).
# A selection: hits, their analogues and other compounds. The true share with any hit is near 8%.
# SW480 rereplic – induces DNA re-replication in SW480 colon adenocarcinoma cells. 340,000 compounds, 1.8% hits. AID 624297. Potency, µM (top dose mostly 46.1 µM), without a hit: at the highest dose re-replication activation, actives largely listed as activators. SW480 DNA re-replication, Hoechst DNA content imaging, 48 h; further: % of control where 0% means no effect; nearly all actives have a fitted effect of over 55% in size
#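 DNA re-replication was detected as more nuclei of elevated Hoechst intensity after 48 hr exposure to compound (23 nL pinned per well of 250 cells).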
# HT1080-NT tox – kills 2HG-producing HT-1080-NT fibrosarcoma cells; HT-1080-NT fibrosarcoma viability, CellTiter-Glo ATP luminescence, 48 h; Potency, µM (top dose mostly 46.1 µM), for the others: at the highest dose activity, negative = less viability, most hits filed as cytotoxic; 360,000 compounds, 1.6% hits; AID 686970;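 further: NT is the 2HG producing partner of a matched IDH1 knockdown line; 0% = DMSO-treated cells and -100% = media-only wells without cells; nearly all actives have a fitted effect of over 55% in size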
#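 A 48-hour cytotoxicity screen used HT-1080-NT cells plated 2 hours before compound delivery. ATP-based CellTiter-Glo luminescence measured viability, normalized to DMSO and no-cell controls.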
# KB-V1 MDR tox – KB-V1 MDR subline cytotoxicity | KB-V1 MDR cells viability, CellTiter-Glo, 72 h | Potency, µM (top dose mostly 46.1 µM), most hits filed as cytotoxic | 400,000 compounds, 3.4% hits; further: on the % scale 0 is the no-effect control and ±100 the full control effect; nearly all actives have a fitted effect of over 60% in size
#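 Cells of the MDR subline KB-V1 are plated, dosed with compound at multiple concentrations, and incubated 72 h at 37 degrees C; CellTiter-Glo is then added and luminescence read after 10 min.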
# MCF10A rerep – inducers of DNA re-replication in MCF 10A breast cells; MCF 10A DNA re-replication, Hoechst nuclear intensity, 48 h; Potency, µM (highest dose often 46.1 µM), inactives show at the top dose activity, positive = re-replication, most hits filed as activators; 350,000 compounds, 2.9% hits; AID 624296; further: % of control where 0% means no effect; nearly all actives have a fitted effect of over 50% in size
# HT1080 IDH1KD tx – toxicity to HT-1080 IDH1 knockdown cells (counter line); HT-1080 IDH1 knockdown viability, ATP luminescence, 48 h; AID 686971; Potency, µM (series often up to 46.1 µM), without a hit: at the highest dose activity, negative = toxicity, hits mostly cytotoxic; 360,000 compounds, 2% hits;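 further: 0% = DMSO wells and -100% = cell-free medium wells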
#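 % activity derives from luminescence (CellTiter-Glo), normalised to DMSO and no-cell wells. HT-1080-IDH1KD cells, 750/well, had 48 h compound exposure at 37 °C.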
# KB-3-1 cytotox – KB-3-1 parental cell cytotoxicity; 400,000 compounds, 1.4% hits; AID 1347075; KB-3-1 viability, CellTiter-Glo ATP luminescence, 72 h; Potency, µM (titrated, usually from 46.1 µM), usual class: cytotoxic; further: on the % scale 0 is the no-effect control and ±100 the full control effect; nearly all actives have a fitted effect of over 60% in size
#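 Screening of KB-3-1 cells (DMEM, 10% FBS, phenol-red free) ran from lowest to highest compound concentration; after 72 h at 37 °C viability was read luminescently and curves fitted.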
# An asterisk follows results filed as active; i = inactive; u = inconclusive; x = not tested or not shown. The call rests on the fitted dose curve; in most records, active means well fitted curve in the direction sought with a large enough effect; inconclusive means small, poorly fitted or top-dose-only effect, or another doubt; inactive means no such curve, though single readings can be large; an effect the other way counts as inactive or inconclusive. Potency means the concentration at half of the fitted maximal effect.
SMILES,SW480 rereplic,HT1080-NT tox,KB-V1 MDR tox,MCF10A rerep,HT1080 IDH1KD tx,KB-3-1 cytotox
O=C(NCc1ccccc1F)C1CCCN(C(=O)NC2CCCCC2)C1 (configuration not stated),-2%,-11%,21µM*,12%,3%,i
O=C1N=C2SCCN2/C1=C\c1ccc(Cl)cc1,2%,u,u,18µM*,u,i
O=C(CN1CCC(C(=O)c2ccc(F)cc2)CC1)NCc1ccccc1F,17%,-23%,9.2µM*,0%,-9%,u
COc1ccccc1-c1cc(C(F)(F)F)nc(S(=O)(=O)CCCC(=O)N2CCOCC2)n1,u,16µM*,u,3.3µM*,16µM*,16µM*
Cc1ccc2nc3c(cc(C(=O)NCc4ccccc4)c(=N)n3CCCn3ccnc3)c(=O)n2c1,5.2µM*,-5%,i,8.2µM*,-1%,i
O=C1Nc2c(c(=O)[nH]c(=O)n2-c2ccccc2)C(C(F)(F)F)(C(F)(F)F)N1,2%,3%,i,11%,21%,u
COc1ccc2[nH]c3c(c2c1)CCNC3C1CC=C(C)CC1 (configuration not stated),u,u,u,0.58µM*,u,21µM*
CN1CCN(C2CN(Cc3cn(Cc4ccccc4C(F)(F)F)nn3)S(=O)(=O)C2)CC1 (configuration not stated),x,4%,i,x,0%,i
CC(=O)NC(Cc1cccc(F)c1)C(=O)NC1CCN(c2ncccc2[N+](=O)[O-])CC1 (configuration not stated),-9%,2%,i,2%,-1%,i
CCOC(=O)c1[nH]c(C)c(C(=O)c2cc(F)ccc2F)c1C,1µM*,0.71µM*,u,1.2µM*,0.45µM*,0.92µM*
COc1ccccc1C(=O)N/N=C(\C)CC(=O)Nc1ccc(Cl)cn1,u,2%,i,u,2%,i
OC(COC1CCCCC1)CN1CCN(c2ccccc2)CC1 (configuration not stated),-12%,4%,u,4%,0%,i
COc1ccccc1OCC(=O)Nc1cc(S(=O)(=O)N2CCCCC2)ccc1N1CCCCC1,3%,7%,i,u,4%,i
S=C1NC[C@H](Cc2ccccc2)N1CC1CCN(CCCC2CCCC2)CC1,u,-11%,i,u,0%,i
O=S(=O)(Nc1ccc2nc(C(F)(F)F)[nH]c2c1)c1ccccc1,-5%,-5%,u,17%,6%,i
CCNC(=O)c1cc2c(c(-c3cccc(-c4cccnc4)c3)n1)[C@H](CCO)N(S(C)(=O)=O)C2,x,u,u,x,2.3µM*,2.9µM*
CCN1C(=O)c2cccc3c(S(=O)(=O)Nc4ccccc4OC)ccc1c23,1%,-1%,16µM*,u,-11%,u
O=C(OCc1ccccc1)/C(=C/c1cccc2ccccc12)NC(=O)c1ccccc1,-6%,6%,i,1%,7%,i
O=C(NC1CCCCC1)C(c1ccncc1)N(C(=O)c1csnn1)c1ccc(F)cc1 (configuration not stated),u,15%,i,-26%,-5%,i
Cc1ccc(S(=O)(=O)N/N=C(\c2ccccc2)c2cccnc2)cc1,0%,4%,i,u,6%,i
CCN1C(=O)/C(=C/c2nc3ccccc3c(=O)n2-c2ccccc2)c2ccccc21,u,-12%,i,u,-6%,23µM*
Cc1ccc(C(=O)COC(=O)c2cccc(O)c2)s1,-7%,16%,i,6%,10%,i
COCCCN1C2=C(C(=O)CC(C)(C)C2)C(c2ccc(O)c(OC)c2)C2=C1CC(C)(C)CC2=O,0%,17%,i,-3%,23%,i
CC(C)(C)c1cc(C(=O)Nc2ccc(F)cc2)n(Cc2ccc(F)cc2)n1,1%,u,u,21µM*,u,u
